PubChem BioAssay (Tox21)
Records with an inconclusive call do not appear. Calls of active or inactive are those of the source. The call rests on the fitted dose curve; in most records, active means well fitted curve in the direction sought with a large enough effect in the repeat runs; inconclusive means weak or mixed curves; inactive means no such curve, though single readings can be large; an effect the other way counts as inactive or inconclusive.

What was measured:
[1] = target: Nuclear receptor subfamily 1 group I member 2 (Homo sapiens) (UniProt O75469); assay: Human pregnane X receptor (PXR) small molecule agonists, qHTS assay (AID 1346982); further: nearly all actives have a fitted effect of over 35% in size; further: potency means the concentration at half of the fitted maximal effect
Nuclear receptor subfamily 1 group I member 2 (Homo sapiens), sequence (O75469 whole entry, looked up): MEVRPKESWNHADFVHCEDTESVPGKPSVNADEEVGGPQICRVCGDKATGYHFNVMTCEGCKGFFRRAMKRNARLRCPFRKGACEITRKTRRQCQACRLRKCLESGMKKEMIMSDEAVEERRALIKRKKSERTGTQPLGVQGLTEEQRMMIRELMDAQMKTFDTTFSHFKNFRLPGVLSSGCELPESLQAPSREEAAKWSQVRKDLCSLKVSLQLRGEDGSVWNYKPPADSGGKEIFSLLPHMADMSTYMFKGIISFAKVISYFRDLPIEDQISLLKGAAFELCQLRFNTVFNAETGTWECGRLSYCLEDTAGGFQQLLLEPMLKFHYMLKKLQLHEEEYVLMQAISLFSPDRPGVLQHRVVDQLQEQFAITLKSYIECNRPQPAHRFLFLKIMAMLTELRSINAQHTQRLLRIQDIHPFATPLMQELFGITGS
Procedure, shortened: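 Luminescence (ONE-Glo, 30 min RT) after 24 hr compound exposure of PXR-Luc HepG2 cells; cells rested 5 hr post-plating in 5% charcoal-stripped FBS medium.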

[2] = target: Nuclear receptor subfamily 1 group I member 2 (Rattus norvegicus) (UniProt Q9R1A7); assay: Rat pregnane X receptor (rPXR) activation by small molecules, qHTS assay (AID 1346983); details: rPXR luciferase reporter cells, One-Glo luminescence, 24 h; max activation: stronger effect = higher value; further: nearly all actives have a fitted effect of over 20% in size
Nuclear receptor subfamily 1 group I member 2 (Rattus norvegicus), sequence (Q9R1A7 whole entry, looked up): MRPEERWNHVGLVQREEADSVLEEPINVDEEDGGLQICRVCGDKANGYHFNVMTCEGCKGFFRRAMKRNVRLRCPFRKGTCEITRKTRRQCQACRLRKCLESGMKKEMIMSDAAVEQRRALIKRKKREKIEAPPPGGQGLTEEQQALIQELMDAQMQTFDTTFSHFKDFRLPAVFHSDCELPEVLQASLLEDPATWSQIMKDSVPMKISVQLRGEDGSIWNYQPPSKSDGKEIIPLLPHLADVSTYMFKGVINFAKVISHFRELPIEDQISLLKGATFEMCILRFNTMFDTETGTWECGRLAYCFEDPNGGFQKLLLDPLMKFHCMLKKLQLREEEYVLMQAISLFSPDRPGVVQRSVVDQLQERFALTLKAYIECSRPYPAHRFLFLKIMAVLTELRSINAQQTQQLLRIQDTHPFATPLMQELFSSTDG
Procedure, shortened: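 Cell-based rPXR luciferase reporter assay, 2,000 cells per well, rested 5hr at 37 C before compound addition in DMSO, then 24 hr at 37 C. One-Glo reagent was added and luminescence read after 30 min at room temperature.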

[3] = target: Nuclear receptor subfamily 1 group I member 2 (Homo sapiens) (UniProt O75469); assay: CYP3A4 induction through human pregnane X receptor (PXR) by small molecules, qHTS assay (AID 1346984); further: nearly all actives have a fitted effect of over 40% in size
Procedure, shortened: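 DPX-2 reporter cells; 24h cpd, 37C; Luciferin-IPA 3uM final x3h; One-Glo 30 min RT; lumi read.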

[4] = target: Cytochrome P450 2D6 (Homo sapiens) (UniProt P10635); assay: Cytochrome P450 Family 2 Subfamily D Member 6 (CYP2D6) small molecule antagonists: luciferase reporter qHTS assay (AID 1671196); further: nearly all actives have a fitted effect of over 50% in size; further: potency means the concentration at half of the fitted maximal effect
Cytochrome P450 2D6 (Homo sapiens), sequence (P10635 whole entry, looked up): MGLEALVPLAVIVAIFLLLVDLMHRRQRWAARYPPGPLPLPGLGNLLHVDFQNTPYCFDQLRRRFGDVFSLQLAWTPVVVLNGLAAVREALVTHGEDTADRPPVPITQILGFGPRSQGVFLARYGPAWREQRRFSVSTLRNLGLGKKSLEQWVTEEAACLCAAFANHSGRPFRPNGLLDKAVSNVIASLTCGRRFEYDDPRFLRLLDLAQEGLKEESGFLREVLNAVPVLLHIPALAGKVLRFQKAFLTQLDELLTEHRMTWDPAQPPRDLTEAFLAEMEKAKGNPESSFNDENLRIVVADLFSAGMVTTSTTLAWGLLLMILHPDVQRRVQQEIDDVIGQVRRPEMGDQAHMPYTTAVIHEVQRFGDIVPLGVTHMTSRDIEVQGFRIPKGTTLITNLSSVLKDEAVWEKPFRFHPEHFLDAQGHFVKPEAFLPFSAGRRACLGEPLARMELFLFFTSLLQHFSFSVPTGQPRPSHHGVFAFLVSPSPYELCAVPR
Procedure, shortened: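 Inhibition of CYP2D6 was gauged by loss of luminescence, since light produced tracks the luciferin generated from a proluciferin substrate. A 10 min room-temperature preincubation preceded 1 h NADPH-supported turnover.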

[5] = target: Cytochrome P450 2C19 (Homo sapiens) (UniProt P33261); assay: Cytochrome P450 Family 2 Subfamily C Member 19 (CYP2C19) small molecule antagonists: luciferase reporter qHTS assay (AID 1671197); further: nearly all actives have a fitted effect of over 65% in size; further: potency means the concentration at half of the fitted maximal effect
Cytochrome P450 2C19 (Homo sapiens), sequence (P33261 whole entry, looked up): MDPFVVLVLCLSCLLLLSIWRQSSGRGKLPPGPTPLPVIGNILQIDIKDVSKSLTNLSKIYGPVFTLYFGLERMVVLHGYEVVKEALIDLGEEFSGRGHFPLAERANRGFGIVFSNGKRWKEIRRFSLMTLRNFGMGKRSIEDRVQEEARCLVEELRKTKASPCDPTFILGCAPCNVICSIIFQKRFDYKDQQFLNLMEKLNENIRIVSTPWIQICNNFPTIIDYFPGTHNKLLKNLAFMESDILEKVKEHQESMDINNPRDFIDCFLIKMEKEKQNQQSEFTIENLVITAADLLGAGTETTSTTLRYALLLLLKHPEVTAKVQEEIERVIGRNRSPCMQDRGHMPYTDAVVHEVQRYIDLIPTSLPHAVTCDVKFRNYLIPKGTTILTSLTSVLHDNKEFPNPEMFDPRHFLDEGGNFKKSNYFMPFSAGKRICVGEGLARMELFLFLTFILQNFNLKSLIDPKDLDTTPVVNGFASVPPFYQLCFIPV
Procedure, shortened: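 Light output is proportional to CYP2C19 activity: proluciferin substrate is converted to luciferin, then detected by a luciferin detection reagent that also stops the 1 h, 37C NADPH-driven reaction. Ketoconazole serves as positive control.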

[6] = target: Voltage-gated inwardly rectifying potassium channel KCNH2 (Homo sapiens) (UniProt Q12809); assay: Human Ether-a-go-go-Related Gene (hERG) channel small molecule antagonists: fluorescence cell-based qHTS assay (AID 1671200); further: nearly all actives have a fitted effect of over 50% in size; further: potency means the concentration at half of the fitted maximal effect
Voltage-gated inwardly rectifying potassium channel KCNH2 (Homo sapiens), sequence (Q12809 whole entry, looked up): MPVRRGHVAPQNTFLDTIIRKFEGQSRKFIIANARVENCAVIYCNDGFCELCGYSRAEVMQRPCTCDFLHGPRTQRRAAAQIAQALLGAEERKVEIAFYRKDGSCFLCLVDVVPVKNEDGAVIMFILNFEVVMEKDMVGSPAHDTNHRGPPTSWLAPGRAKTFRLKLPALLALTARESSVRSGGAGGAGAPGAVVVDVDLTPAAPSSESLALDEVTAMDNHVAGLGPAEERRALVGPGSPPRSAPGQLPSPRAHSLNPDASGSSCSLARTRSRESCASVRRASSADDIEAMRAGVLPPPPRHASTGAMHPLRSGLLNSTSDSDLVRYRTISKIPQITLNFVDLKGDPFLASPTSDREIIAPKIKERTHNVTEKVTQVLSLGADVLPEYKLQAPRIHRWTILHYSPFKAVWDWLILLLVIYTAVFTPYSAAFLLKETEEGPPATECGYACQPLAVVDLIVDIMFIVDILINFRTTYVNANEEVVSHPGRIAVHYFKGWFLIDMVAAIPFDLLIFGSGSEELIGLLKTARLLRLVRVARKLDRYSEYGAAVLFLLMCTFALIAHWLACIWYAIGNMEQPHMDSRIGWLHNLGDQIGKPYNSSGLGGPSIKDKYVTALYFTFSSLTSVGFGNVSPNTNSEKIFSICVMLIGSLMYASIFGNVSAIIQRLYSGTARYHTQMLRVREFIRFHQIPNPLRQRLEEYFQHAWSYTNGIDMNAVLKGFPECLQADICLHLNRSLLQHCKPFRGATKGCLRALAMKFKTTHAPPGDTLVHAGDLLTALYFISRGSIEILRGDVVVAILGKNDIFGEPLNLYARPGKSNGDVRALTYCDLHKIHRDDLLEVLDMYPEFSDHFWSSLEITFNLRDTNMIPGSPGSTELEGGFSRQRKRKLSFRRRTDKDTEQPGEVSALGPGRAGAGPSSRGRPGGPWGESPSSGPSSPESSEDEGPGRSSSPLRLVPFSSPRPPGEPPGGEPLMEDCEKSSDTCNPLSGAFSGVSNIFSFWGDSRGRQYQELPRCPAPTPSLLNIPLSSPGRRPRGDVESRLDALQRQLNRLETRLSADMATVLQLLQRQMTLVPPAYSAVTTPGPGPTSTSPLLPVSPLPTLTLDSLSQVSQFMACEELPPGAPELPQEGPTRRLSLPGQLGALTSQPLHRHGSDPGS
Procedure, shortened: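 Quantitative HTS in hERG-U2OS cells: thallium entry through the channel reports activity, read as continuous 480/540 nm fluorescence over 2 min after stimulus addition.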

[7] = target: Cytochrome P450 3A4 (Homo sapiens) (UniProt P08684); assay: Cytochrome P450 Family 3 Subfamily A Member 4 (CYP3A4) small molecule antagonists: luciferase reporter qHTS assay (AID 1671201); further: nearly all actives have a fitted effect of over 50% in size; further: potency means the concentration at half of the fitted maximal effect
Cytochrome P450 3A4 (Homo sapiens), sequence (P08684 whole entry, looked up): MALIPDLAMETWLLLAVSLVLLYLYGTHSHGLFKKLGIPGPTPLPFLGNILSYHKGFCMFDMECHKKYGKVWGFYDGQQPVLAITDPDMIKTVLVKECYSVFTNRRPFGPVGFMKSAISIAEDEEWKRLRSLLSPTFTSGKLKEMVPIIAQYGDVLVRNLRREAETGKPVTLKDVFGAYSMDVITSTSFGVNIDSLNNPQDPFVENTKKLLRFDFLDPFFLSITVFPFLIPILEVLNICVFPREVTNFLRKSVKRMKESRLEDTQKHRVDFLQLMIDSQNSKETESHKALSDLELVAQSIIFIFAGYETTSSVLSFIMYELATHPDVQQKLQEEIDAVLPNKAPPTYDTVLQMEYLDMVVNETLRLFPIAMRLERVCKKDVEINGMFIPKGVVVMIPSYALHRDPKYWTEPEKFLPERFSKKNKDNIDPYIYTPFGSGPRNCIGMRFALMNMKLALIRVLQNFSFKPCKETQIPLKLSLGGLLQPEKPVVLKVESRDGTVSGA
Procedure, shortened: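 Inhibition of CYP3A4 is measured as loss of light: the enzyme converts a proluciferin substrate to luciferin, detected luminescently. Reaction ran 1 h at room temperature with NADPH regeneration after a 10 min compound preincubation.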

[8] = target: Cytochrome P450 2C9 (Homo sapiens) (UniProt P11712); assay: Cytochrome P450 Family 2 Subfamily C Member 9 (CYP2C9) small molecule antagonists: luciferase reporter qHTS assay (AID 1671198); further: nearly all actives have a fitted effect of over 50% in size; further: potency means the concentration at half of the fitted maximal effect
Cytochrome P450 2C9 (Homo sapiens), sequence (P11712 whole entry, looked up): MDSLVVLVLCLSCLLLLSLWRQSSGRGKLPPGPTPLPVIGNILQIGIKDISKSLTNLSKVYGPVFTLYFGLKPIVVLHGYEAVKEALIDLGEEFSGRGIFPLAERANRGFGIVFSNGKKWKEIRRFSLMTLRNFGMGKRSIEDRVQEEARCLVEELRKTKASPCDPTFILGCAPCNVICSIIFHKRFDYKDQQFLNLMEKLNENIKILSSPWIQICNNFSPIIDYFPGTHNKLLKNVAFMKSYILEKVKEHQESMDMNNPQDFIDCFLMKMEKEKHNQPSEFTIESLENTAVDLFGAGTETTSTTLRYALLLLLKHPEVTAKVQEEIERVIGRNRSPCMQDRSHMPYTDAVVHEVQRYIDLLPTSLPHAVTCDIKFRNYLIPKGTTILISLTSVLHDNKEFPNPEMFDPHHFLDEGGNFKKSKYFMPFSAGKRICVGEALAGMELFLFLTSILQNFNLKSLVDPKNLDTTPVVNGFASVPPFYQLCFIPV
Procedure, shortened: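 CYP2C9 activity was measured with a P450-Glo proluciferin substrate. Enzyme–substrate mix was held with compound for 10 min at room temperature, then NADPH regeneration solution was added for 1 h at 37C. Luciferin product was read as luminescence.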

[9] = target: Cytochrome P450 1A2 (Homo sapiens) (UniProt P05177); assay: Cytochrome P450 Family 1 Subfamily A Member 2 (CYP1A2) small molecule antagonists: luciferase reporter qHTS assay (AID 1671199); further: nearly all actives have a fitted effect of over 50% in size; further: potency means the concentration at half of the fitted maximal effect
Cytochrome P450 1A2 (Homo sapiens), sequence (P05177 whole entry, looked up): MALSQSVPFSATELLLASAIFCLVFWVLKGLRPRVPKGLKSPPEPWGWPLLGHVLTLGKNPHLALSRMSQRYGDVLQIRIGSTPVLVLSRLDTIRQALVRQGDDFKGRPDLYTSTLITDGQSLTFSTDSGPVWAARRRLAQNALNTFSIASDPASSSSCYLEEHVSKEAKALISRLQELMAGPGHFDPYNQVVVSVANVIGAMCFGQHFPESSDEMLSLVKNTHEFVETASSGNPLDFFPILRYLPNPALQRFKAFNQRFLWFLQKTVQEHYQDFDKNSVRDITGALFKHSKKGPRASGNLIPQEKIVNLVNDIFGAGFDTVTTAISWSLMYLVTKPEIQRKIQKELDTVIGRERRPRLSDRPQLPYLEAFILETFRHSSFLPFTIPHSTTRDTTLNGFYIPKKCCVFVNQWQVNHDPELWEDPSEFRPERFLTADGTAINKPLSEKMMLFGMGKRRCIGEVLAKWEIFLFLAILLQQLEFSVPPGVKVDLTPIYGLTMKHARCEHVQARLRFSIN
Procedure, shortened: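 Signal from luciferin formed by CYP1A2 from a proluciferin substrate is read as luminescence, expressed in relative luminescence units. Compounds sit with enzyme 10 min, NADPH-driven reaction runs 1 h, all at room temperature.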

[10] = target: Nuclear receptor subfamily 1 group I member 2 (Homo sapiens) (UniProt O75469); assay: Human pregnane X receptor (PXR) activation by small molecules, qHTS assay (AID 1346985); further: nearly all actives have a fitted effect of over 40% in size
Procedure, shortened: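 DPX-2 cells (HepG2 co-transfected with a PXR response element and a CYP3A4-promoter luciferase construct) were seeded at 2,000 per well, rested 5 hr at 37C, then exposed to DMSO-dissolved compounds for 24 hr. Activation was read as luciferase luminescence.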
On the % scale 0 is the no-effect control and ±100 the full control effect.

CCC(C)(C)c1ccc(CC(C)CN2C[C@@H](C)O[C@@H](C)C2)cc1 (stereo not given in full)
inactive: Potency [1] | max activation [2] -0.729% | Potency [3] | Potency [7]
active: Potency [4] 6.92 µM | Potency [5] 11 µM | Potency [6] 9.52 µM

NC(=O)C1CO1 (stereo not given)
inactive: Potency [1] | Potency [4] | Potency [5] | Potency [8] | Potency [9] | Potency [6] | Potency [7]

c1ccc(-c2ccc(C(c3ccccc3)n3ccnc3)cc2)cc1 (stereo not given)
active: Potency [1] 23.7 µM | Potency [4] 1.55 µM | Potency [5] 0.617 µM | Potency [8] 0.219 µM | Potency [9] 5.49 µM | Potency [6] 7.56 µM

N#CCCOCCC#N
inactive: Potency [1] | Potency [4] | Potency [5] | Potency [8] | Potency [9] | Potency [6] | Potency [7]

O=C(Nc1ccc([N+](=O)[O-])cc1)Nc1ccc([N+](=O)[O-])cc1 (tested in a mixture with another compound)
inactive: Potency [1] | Potency [4] | Potency [5] | Potency [8] | Potency [9] | Potency [6] | Potency [7]

C=CC(=O)O[C@H]1C[C@@H]2CC[C@@]1(C)C2(C)C
inactive: Potency [1] | Potency [4] | Potency [5] | Potency [8] | Potency [9] | Potency [6] | Potency [7]

O=C(CCN1CCC(c2ccccc2)C1)c1ccc2c(c1)OCCO2 (stereo not given)
active: Potency [1] 13.3 µM | Potency [4] 2.19 µM
inactive: max activation [2] -4.55% | Potency [3] | Potency [10] | Potency [7]

CC(C)c1ccc2sc3ccccc3c(=O)c2c1
inactive: Potency [6] | Potency [7]
active: Potency [1] 17.2 µM | Potency [4] 28.3 µM | Potency [5] 7.96 µM | Potency [8] 11.2 µM | Potency [9] 7.1 µM

CCCCCCCCCCCCN1CCCC1=O
inactive: Potency [4] | Potency [6] | Potency [7]
active: Potency [1] 27.3 µM | Potency [5] 35.6 µM | Potency [8] 31.7 µM | Potency [9] 28.3 µM

CCNc1nc(NC(C)(C)C)nc(OC)n1
inactive: Potency [4] | Potency [8] | Potency [6] | Potency [7]
active: Potency [1] 61.1 µM | Potency [5] 35.6 µM | Potency [9] 20 µM

CCOC(=O)OC(=O)OCC
inactive: Potency [1] | Potency [4] | Potency [5] | Potency [8] | Potency [9] | Potency [6] | Potency [7]

N#Cc1ccc(C/C(=N/NC(=O)Nc2ccc(OC(F)(F)F)cc2)c2cccc(C(F)(F)F)c2)cc1
active: Potency [1] 54.5 µM | Potency [4] 39.9 µM | Potency [5] 12.6 µM | Potency [8] 22.4 µM | Potency [9] 25.2 µM

CC(=O)[C@]1(O)Cc2c(O)c3c(c(O)c2[C@@H](O[C@H]2C[C@H](N)[C@H](O)[C@H](C)O2)C1)C(=O)c1ccccc1C3=O
inactive: Potency [1] | Potency [3] | Potency [10] | Potency [6]

CCCOC(=O)c1ccc(O)cc1
active: Potency [1] 48.6 µM
inactive: max activation [2] -0.262% | Potency [6]

CO[Si](OC)(c1ccccc1)c1ccccc1
inactive: Potency [4] | Potency [9] | Potency [6]
active: Potency [1] 34.4 µM | Potency [5] 10 µM | Potency [8] 20 µM

Oc1ccc(Cl)cc1C1CCCC1
inactive: Potency [4] | Potency [6] | Potency [7]
active: Potency [1] 68.6 µM | Potency [5] 8.94 µM | Potency [8] 28.3 µM | Potency [9] 22.4 µM

SC1CCCCC1
inactive: Potency [1] | Potency [4] | Potency [5] | Potency [8] | Potency [9] | Potency [6] | Potency [7]

CC(C)(C)c1cc(CCC(=O)OCCSCCOC(=O)CCc2cc(C(C)(C)C)c(O)c(C(C)(C)C)c2)cc(C(C)(C)C)c1O
inactive: Potency [1] | Potency [4] | Potency [9] | Potency [6]
active: Potency [5] 8.71 µM | Potency [8] 2.19 µM | Potency [7] 4.9 µM

CCc1cccc(CC)c1
inactive: Potency [1] | Potency [4] | Potency [5] | Potency [8] | Potency [9] | Potency [6] | Potency [7]

C=CC(C)(C)O
inactive: Potency [1] | Potency [4] | Potency [5] | Potency [8] | Potency [9] | Potency [6] | Potency [7]

CC/C=C(\C)C=O
active: Potency [9] 39.9 µM
inactive: Potency [1] | Potency [4] | Potency [5] | Potency [8] | Potency [6] | Potency [7]

O=C(NCc1ncc(C(F)(F)F)cc1Cl)c1c(Cl)cccc1Cl
inactive: Potency [8] | Potency [6]
active: Potency [1] 1.22 µM | Potency [4] 2.83 µM | Potency [5] 20 µM | Potency [9] 31.7 µM | Potency [7] 8.94 µM

Clc1ccc2c(Cl)ccnc2c1
inactive: Potency [1] | Potency [4] | Potency [5] | Potency [8] | Potency [6] | Potency [7]
active: Potency [9] 5.64 µM

C/C(=N\[Si](C)(C)C)O[Si](C)(C)C
inactive: Potency [1] | Potency [4] | Potency [5] | Potency [8] | Potency [6] | Potency [7]
